High-throughput results as filed in PubChem BioAssay.
D1 PAM: human D1 dopamine receptor positive modulation | P21728 | HEK293 TREx D1 cells, calcium flux, dopamine EC20 potentiation | potentiation, % at 10 µM | hit rate 0.036% among 360,000; in the data active = potentiation above about 30%; also: 0% is about no effect
TRHR PAM: TRH receptor (human) allosteric enhancement; enhancement, % at 2 µM; P34981; TRHR cells, fluo-8 calcium fluorescence, EC20 TRH enhancement; hit rate 0.66% among 360,000; AID 493056; in the data active = enhancement above about 30%; also: 0% is about no effect
Target sequence (P34981 whole entry, looked up): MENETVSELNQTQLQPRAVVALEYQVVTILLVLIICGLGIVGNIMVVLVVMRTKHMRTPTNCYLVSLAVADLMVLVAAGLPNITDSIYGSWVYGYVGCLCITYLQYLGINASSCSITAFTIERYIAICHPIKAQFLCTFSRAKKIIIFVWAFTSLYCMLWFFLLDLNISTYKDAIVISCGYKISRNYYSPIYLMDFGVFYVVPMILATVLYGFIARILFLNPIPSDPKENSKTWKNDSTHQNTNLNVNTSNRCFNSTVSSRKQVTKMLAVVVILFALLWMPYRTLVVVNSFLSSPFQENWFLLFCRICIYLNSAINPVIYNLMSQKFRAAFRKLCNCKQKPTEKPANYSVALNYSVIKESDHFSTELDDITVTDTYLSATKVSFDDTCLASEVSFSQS
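Enhancer read-out: after compound pinning and an initial kinetic agonist-mode read, an EC20 of TRH (10 nM final) was injected and fluo-8 calcium signal (Ex 480/Em 530) followed at 1 s/cycle for 100 cycles in TRHR-expressing cells.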
D1 agonist: agonists of human D1 dopamine receptor; activation, % at 2 µM; hit rate 1% among 360,000; HEK293 T-REx D1 cells, calcium flux, agonist mode; P21728; AID 504660; also: 0% is about no effect
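Inducible HEK293 T-REx D1 cells, force-coupled to calcium signalling, were plated at 4000 cells/well with tetracycline and held overnight at 30 C. After no-wash calcium dye loading, compound-evoked calcium rise over 180 s flagged agonists.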
TRHR ag: agonists of human TRH receptor; activation, % at 2 µM; hit rate 0.18% among 360,000; AID 493084; TRHR cells, calcium flux fluo-8, FDSS agonist mode; also: 0% is about no effect
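TRHR-expressing cells, plated overnight in medium with 10% serum, were loaded with fluo-8 calcium dye at room temperature. After a 10 s baseline, library compound was pin-added and calcium release was recorded kinetically (ex 480/em 530) as agonist response.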
D1 antag: human D1 dopamine receptor antagonism; hit rate 3.2% among 360,000; HEK293 TREx D1 cells, calcium flux, dopamine EC80; hits give low values; activity change, negative = inhibition, % at 10 µM; AID 504652; in the data active = activity change below about -30%; also: % is scaled to controls: 0 for no effect and ±100 for the full control effect
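Kinetic fluorescence of a calcium dye serves as the read-out. D1-expressing Hek293 Trex cells, induced overnight at 30 C, are exposed to compound for 180 s before an EC80 dopamine addition, then read 180 s further.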
* marks the source's active call; other numbers are inactive results. Hits are enriched below; roughly 4.7% of the tested compounds scored in any of these assays. Rule as the data show it, unless noted: active = activation above about 30%; inactive = the rest.

SMILES | D1 PAM | TRHR PAM | D1 agonist | TRHR ag | D1 antag
COc1cc(NC(=O)COCc2cc(-c3ccc(F)cc3)on2)cc(OC)c1OC | -4.0 | 3.3 | 7.5 | 0.0 | -8.9
COc1ccc(C(CNC(=O)c2cccc(S(=O)(=O)Nc3ccccc3OC)c2)N2CCCC2)cc1 (stereo not drawn) | -2.3 | 15.5 | 7.0 | 0.3 | -4.4
COc1ccc(NC(=O)CSc2nc3ccccc3nc2N2CCOCC2)cc1 | 0.8 | -5.3 | 3.0 | -0.4 | -9.0
COc1ccc2oc(=O)c(-c3nc(-c4cc(OC)c(OC)c(OC)c4)no3)cc2c1 | 2.6 | 30.9* | 2.1 | 0.2 | -4.1
Cc1ccc(C)c(N2CCN(C(=O)c3cccc(-n4c(C)nc5cccnc54)c3)CC2)c1 | -1.9 | -5.6 | 15.4 | 1.6 | -21.1
CCOC(=O)C1C(=O)C=C(/C=C/c2ccc(N(C)C)cc2)CC1c1ccccc1 (stereo not drawn) | 7.8 | 17.9 | 229.7* | 73.1* | -23.6
CC(C)N(CCNCC(O)COc1ccc(C(C)(C)c2ccccc2)cc1)C(C)C (stereo not drawn) | -3.5 | 21.6 | 62.6* | 1.6 | -18.2
N#CN1CCC(NS(=O)(=O)c2ccc(F)cc2)CC1 | 8.1 | 3.7 | -0.6 | 1.3 | -6.9
COc1ccc(-c2noc(N3CCC(C(=O)N4CCN(c5cccc(C)c5C)CC4)CC3)n2)cc1 | 0.9 | -3.4 | 4.6 | 0.0 | -7.5
Cn1c2cc(C=O)sc2c2cnn(Cc3ccccc3F)c(=O)c21 | 1.4 | 4.0 | -0.1 | -0.6 | 9.6
COc1cc(NC(=O)CCN2CCN(c3ccccc3F)CC2)cc(OC)c1 | -11.2 | 11.0 | 3.0 | 0.0 | -42.2*
O=C(O)/C=C/C(=O)Nc1cccc(C(F)(F)F)c1 | 1.6 | 2.0 | 3.4 | 0.3 | -4.6
O=C(CSc1nc2cc(C(=O)NC3CCCC3)ccc2c(=O)n1CC1CCCO1)c1cccc(Cl)c1 (stereo not drawn) | -3.8 | -0.9 | 5.9 | 0.4 | -36.9*
CCOCCCNC(=O)C(NC(=O)Cc1cccs1)c1ccc(C)cc1 (stereo not drawn) | -3.0 | -2.8 | 0.9 | -0.6 | -43.7*
CN1CCN(Cn2cc(/C=C/C(=O)c3ccccc3)c3ccccc32)CC1 | -5.3 | 3.3 | 5.7 | 1.4 | -5.4
CCC(=O)NNc1nc2c(F)cccc2s1 | 0.9 | 19.4 | -0.1 | 0.0 | -5.8
O=C(CCN1CCN(c2ccccc2F)CC1)Nc1cccc(F)c1 | -6.0 | 4.5 | 10.4 | 0.4 | -43.2*
COc1ccccc1N(CC(=O)NCCc1ccccc1)S(C)(=O)=O | -1.8 | 14.2 | -0.3 | -0.3 | 19.3
COc1cc(C2c3c(oc4ccccc4c3=O)C(=O)N2c2nnc(C(C)C)s2)cc(OC)c1OC (stereo not drawn) | 2.6 | -1.3 | 0.0 | -0.3 | 7.9
Oc1c(C=C2N=c3ccccc3=N2)sc(=S)n1C1CCCC1 | 8.0 | -0.8 | 5.3 | -0.2 | -71.1*
CCc1nn(CC(=O)N(CC)Cc2ccccc2)c(=O)c2cc3occc3n12 | -1.2 | -4.3 | 0.1 | -0.9 | 0.9
COc1ccc(C(=O)NCc2nnc(SCC(=O)NCCc3ccccc3)o2)cc1 | 4.8 | 35.6* | 1.2 | -0.4 | 10.1
CCOC(=O)c1cc(C#N)c(SC)nc1C | -0.4 | 0.7 | 0.9 | -2.3 | 1.8
CC1CCc2[nH]nc(C(=O)O)c2C1 (stereo not drawn) | -8.8 | 2.6 | 0.7 | -0.2 | -47.1*
COCCNC(=O)C1CC2Cn3c(nc4cc(C)c(C)cc43)C2N1C (stereo not drawn) | -8.8 | -10.5 | 0.8 | -0.2 | -77.7*
SMILES | D1 PAM | TRHR PAM | D1 agonist | TRHR ag | D1 antag
O=c1c2cccnc2n(Cc2ccccc2F)c(=O)n1Cc1ccccc1Cl | -4.0 | 2.7 | 4.1 | -0.1 | 3.3
COc1ccc(C(=S)NCS(=O)(=O)c2ccc(C)cc2)cc1 | -4.5 | 12.4 | 5.6 | -0.1 | -35.3*
O=C(Nc1cccc(NC(=O)c2ccccc2Cl)c1)c1ccc([N+](=O)[O-])o1 | -9.2 | 1.7 | 6.3 | -0.6 | -46.1*
CC(=O)c1ccc(N2CCN(S(=O)(=O)c3ccc4ccccc4c3)CC2)cc1 | 3.8 | -1.0 | 0.5 | 0.2 | -35.3*
CCOc1ccc(NC(=O)CC2C(=O)N(c3ccccc3)C(=O)N2Cc2ccco2)cc1 (stereo not drawn) | -4.5 | 15.1 | -1.6 | -0.1 | -42.4*
COc1ccccc1CNC(=O)C1CCN(S(=O)(=O)N2CCCCC2)CC1 | -3.7 | -2.5 | 0.5 | 0.2 | 6.7
